Rows were chosen to be rich in hits. Some 10% of all compounds tested hit in one or more screens of this group.
NPR1 antag = Natriuretic polypeptide receptor (hNpr1) antagonism - Primary qHTS | Atrial natriuretic peptide receptor 1 (Homo sapiens), P16066 | HEK293 hNpr1 GloSensor cGMP, ANP-stimulated luminescence | Potency, µM (highest dose often 46.3 µM), for the others: at the highest dose activity change, negative = inhibition, most hits filed as inhibitors | 1.6% of 76,000 active | AID 1347048, 2019; calls by dose curve; note: nearly all actives have a fitted effect of over 60% in size
Target sequence (P16066 whole entry, looked up): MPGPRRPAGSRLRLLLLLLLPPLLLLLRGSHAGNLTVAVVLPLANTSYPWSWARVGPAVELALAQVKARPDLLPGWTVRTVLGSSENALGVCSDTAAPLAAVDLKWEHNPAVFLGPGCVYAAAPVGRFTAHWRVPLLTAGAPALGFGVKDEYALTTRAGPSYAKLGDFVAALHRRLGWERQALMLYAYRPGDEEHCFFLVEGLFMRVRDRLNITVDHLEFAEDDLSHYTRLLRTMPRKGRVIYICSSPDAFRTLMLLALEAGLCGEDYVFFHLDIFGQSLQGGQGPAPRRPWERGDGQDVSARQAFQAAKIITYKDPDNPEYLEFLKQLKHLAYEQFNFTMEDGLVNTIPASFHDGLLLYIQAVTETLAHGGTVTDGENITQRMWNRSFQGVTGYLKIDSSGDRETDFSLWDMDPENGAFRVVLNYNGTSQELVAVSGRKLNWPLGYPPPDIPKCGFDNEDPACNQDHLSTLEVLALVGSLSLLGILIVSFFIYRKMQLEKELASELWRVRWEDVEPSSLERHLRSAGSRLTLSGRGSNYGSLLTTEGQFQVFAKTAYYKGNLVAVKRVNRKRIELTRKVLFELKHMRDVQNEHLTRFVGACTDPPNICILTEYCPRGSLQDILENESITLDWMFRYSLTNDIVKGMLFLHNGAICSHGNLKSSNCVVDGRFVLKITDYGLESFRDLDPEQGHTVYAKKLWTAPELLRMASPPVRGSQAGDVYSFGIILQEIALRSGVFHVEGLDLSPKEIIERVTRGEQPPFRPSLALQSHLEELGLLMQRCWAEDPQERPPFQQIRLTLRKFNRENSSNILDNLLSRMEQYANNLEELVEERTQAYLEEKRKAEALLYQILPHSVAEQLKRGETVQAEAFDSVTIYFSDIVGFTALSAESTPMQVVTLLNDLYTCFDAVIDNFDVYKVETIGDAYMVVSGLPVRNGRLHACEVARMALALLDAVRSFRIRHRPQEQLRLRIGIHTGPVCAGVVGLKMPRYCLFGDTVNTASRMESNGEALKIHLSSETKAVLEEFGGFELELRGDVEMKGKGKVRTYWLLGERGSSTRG
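HEK293 cells stably expressing human Npr1 and cGMP GloSensor pGS-40F, loaded 2 h with 2% GloSensor reagent, given compound 30 min at room temperature. Luminescence read before and 20 min after 0.1 nM hNppA.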
3T3 cytotox = Cytotoxic Profiling in NIH 3T3 Cell Line of Diverse Libraries Using Quantitative High-Throughput Screening | 4.3% of 94,000 active | Potency, µM (titrated, usually from 96.7 µM), for inactives: at the top dose activity change, negative = cytotoxicity, hits mostly inhibitors | AID 1345082, 2018 | NIH 3T3 viability, CellTiter-Glo ATP luminescence, 48-72 h; note: nearly all actives have a fitted effect of over 55% in size
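First NIH 3T3 cells are plated at 400 cells/well; next compound is pinned in; then plates incubate 48 or 72 hr at 37 °C; finally CellTiter-Glo is added and luminescence read after 10 min.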
FLuc inh = Firefly luciferase inhibition profiling of diverse chemical library using quantitative high-throughput screening; Potency, µM (titrated, usually from 115 µM), hits mostly inhibitors; AID 1347043, 2019; 2.5% of 76,000 active; Luciferin 4-monooxygenase (Photinus pyralis), P08659; purified P. pyralis luciferase, luminescence, biochemical; note: nearly all actives have a fitted effect of over 65% in size
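Purified 10nM P. pyralis luciferase with 10uM D-luciferin and 10uM ATP in 50mM Tris acetate pH 7.5, 10mM Mg acetate, 0.01% Tween-20, 0.05% BSA. qHTS titration; luminescence read by CCD imager.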
HEK293 tox = Cytotoxic Profiling in HEK 293 Cell Line of Diverse Libraries Using Quantitative High-Throughput Screening. HEK 293 viability, ATP luminescence (CellTiter-Glo), 48-72 h. 6.6% of 94,000 active. Potency, µM (highest dose often 115 µM), inactives show top-dose activity change, negative = cytotoxicity, hits mostly inhibitors; note: nearly all actives have a fitted effect of over 60% in size
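HEK 293 cells at 250 cells/well were exposed to compounds by pintool transfer for 48 or 72 hr at 37 degree Celsius, 5% CO2. Viability was read as ATP-coupled luminescence with CellTiter-Glo after 10 min at room temperature.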
GPT2 inh = Primary qHTS assay for inhibitors of Glutamate pyruvate transaminase 2 (GPT2); Alanine aminotransferase 2 (Homo sapiens), Q8TD30; Recombinant GPT2, coupled pyruvate oxidase/HRP Amplex Red fluorescence; 0.25% of 100,000 active; Potency, µM (highest dose often 57.7 µM), for the others: at the top dose activity change, negative = inhibition, most hits filed as inhibitors; note: nearly all actives have a fitted effect of over 60% in size
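Fluorescence read-out: pyruvate from GPT2 turnover coupled to pyruvate oxidase, HRP and Amplex Red (0.2mM ThPP, 0.2U/mL PO and HRP, 50uM Amplex final). Substrates 250uM a-KG, 2mM L-alanine; enzyme 10ng/uL; 30 min RT.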
Active calls of the source: *; i = inactive; ? = inconclusive; nt = no result shown; [ ] = another dose, or the depositor's remark. Unless noted, calls come from the whole dose curve; as a rule, active = well fitted curve in the direction sought with a large enough effect; inconclusive = small, poorly fitted or top-dose-only effect, or another doubt; inactive = no such curve, though single readings can be large; an effect the other way counts as inactive or inconclusive. % is set by controls: 0 for no effect and ±100 for the full control effect; potency is the fitted concentration of half-maximal effect.

SMILES	NPR1 antag	3T3 cytotox	FLuc inh	HEK293 tox	GPT2 inh
O=C(O)CCn1ncc2cc(OCC3CCN(C(=O)c4cc(F)ccc4Cl)CC3)ccc21	nt	31.6µM*	i	-2.1%	4.8%
COc1ccc(-n2nc(C)c([C@@H]3C=C[C@@H](NCc4ccccc4)C3)c2C)cc1	?	?	50.1µM*	79.4µM*	i
CN1CCc2c([nH]c3ccccc23)C12CCN(C(=O)c1cc(CN3CCOCC3)on1)CC2	-1.8%	-17.9%	i	?	-0.9%
O=C(NCc1ccccc1)c1ccccc1OC1CN(Cc2cccnc2F)C1	nt	?	nt	?	i
O=C(NCc1ccccc1F)C1CCCN(Cc2cccc(-c3cccs3)c2)C1 (stereo unspecified)	nt	39.8µM*	nt	44.7µM*	nt
O=C(NCCCc1ccccc1)c1nc2sccn2c1-c1ccc(F)cc1	nt	?	nt	100µM*	i
O=C(c1cc2cn(C3CC3)cc2s1)N1CCc2ccccc2C1	-1.1%	?	i	89.1µM*	1.6%
c1cncc(CN2CCC[C@H]2c2nc(-c3ccc(-n4ccnc4)nc3)no2)c1	3.8%[70.6 µM]	-12.6%[138 µM]	i	?	0.5%[88.5 µM]
CCc1nc(C)c(C(=O)N2CCN3C(=O)CNC(=O)C3C2)s1 (stereo unspecified)	-0.7%	-14.0%	i	-10.2%	i
CC(C)[C@@H]1C[C@@H]2C[C@@H](NCc3ccccc3)C[C@]2(c2ccccc2)CO1	nt	?	nt	79.4µM*	nt
CNc1cc(C2CC(NC(=O)NCCc3ccccc3F)C2)nc(N)n1 (stereo unspecified)	0.4%	-20.7%	i	-4.9%	-3.2%
C=CCC1(CO)CCCN(Cc2nc(C)cc(-c3ccccc3)n2)C1 (stereo unspecified)	0.0%	-17.5%	i	?	i
CCC1=C(C(=O)OC)C(c2ccccc2)N2C(CC(=O)N(C)Cc3ccccc3)=CSC2=N1 (stereo unspecified)	-22.0%	?	i	?	-13.8%
O=[S+]([O-])(NC1CCN(Cc2cccc(-c3ccc(F)c(F)c3)c2)CC1)c1ccccc1	nt	20µM*	nt	28.2µM*	nt
CCCCc1cc(C[C@@H]2C[C@H](NC(=O)c3cccc(F)c3)C2(C)C)no1	?	63.1µM*	i	63.1µM*	-27.7%[88.5 µM]
O=C1Nc2ccc(-c3cccc(C(F)(F)F)c3)cc2C(=O)N2CCN(C(=O)c3cccs3)C[C@H]12	-21.7%	44.7µM*	i	22.4µM*	2.0%
COc1ccc(NC(=O)C2(C)CN(C)Cc3ccc(NCc4ccccc4)nc32)cn1 (stereo unspecified)	-16.6%[70.6 µM]	79.4µM*	i	79.4µM*	-0.6%[88.5 µM]
COc1ccc(-c2cc(N3CCC(NC(=O)c4ccc5cc[nH]c5c4)CC3)n[nH]2)cc1	-28.7%	39.8µM*	i	?	i
Cn1cc(-c2cnc3[nH]cc(CC(=O)Nc4ccccc4Cl)c3c2)cn1	5.4%[70.6 µM]	?	i	-11.3%[172 µM]	-0.1%[88.5 µM]
CC(=O)c1ccc(NC(=O)O[C@@H]2CO[C@H]3[C@@H]2OC[C@@H]3NC(=S)NC2CCCCC2)cc1	-19.4%	-20.1%	i	79.4µM*	-2.7%
CCC(=O)N1CCC(Cc2ncc(C)n2CC2CC2)CC1	3.1%	-6.3%	i	-4.8%	i
COc1ccccc1CCNC(=O)C1CC(c2ccc(F)c(C)c2)CN(C(=O)C2CC2)C1 (stereo unspecified)	-14.3%	39.8µM*	i	35.5µM*	-10.4%
CN(Cc1ccc(-n2cccn2)cc1)Cc1nc(Cc2cccc(F)c2)no1	2.3%	-19.9%	i	?	i
COc1ccc(-c2cc3c(cn2)CN(Cc2ccccc2)CCN3)cc1OC	-12.8%[70.6 µM]	44.7µM*	?	?	i
O=C(c1ccc2c(c1)[nH]c(=O)n2C1CCC(O)CC1)N1CC[C@H]2CNC[C@H]21 (stereo partly specified)	-0.2%	-0.8%	i	-0.4%	-3.6%
SMILES	NPR1 antag	3T3 cytotox	FLuc inh	HEK293 tox	GPT2 inh
CN(C)c1cccc(-c2cnc(Nc3cncnc3)c3c2CCO3)c1	-18.2%[70.6 µM]	?	i	?	1.3%[88.5 µM]
COc1cccc(NC(=O)C2(C)CN(C)Cc3ccc(NCc4ccccc4)nc32)c1 (stereo unspecified)	-2.0%[70.6 µM]	39.8µM*	i	?	0.5%[88.5 µM]
O=C1COCC2(CN(Cc3cc(F)ccc3F)C2)CN1Cc1ccccc1	1.3%[70.6 µM]	-26.9%[138 µM]	i	100µM*	4.4%[88.5 µM]
COCCNC(=O)C1CCCN(Cc2cccc(-c3ccsc3)c2)C1 (stereo unspecified)	nt	?	nt	-26.6%	nt
O=C1NCN(Cc2ccc(Cl)cc2)C12CCN(CC1CC1)CC2	21.1%[70.6 µM]	-23.1%[138 µM]	i	-19.0%[172 µM]	1.4%[88.5 µM]
COCCNC(=O)[C@H]1C[C@H](Oc2ccccc2)CN1Cc1ccc(OC(F)(F)F)cc1	3.1%	?	i	?	i
COc1ccccc1C(=O)NC1CCN(Cc2cccc(-c3ccc(SC)cc3)c2)CC1	nt	28.2µM*	nt	31.6µM*	nt
Cc1ncsc1CN1CCC(N2CC3(CCCCC3)C2c2ccccc2)CC1 (stereo unspecified)	nt	?	nt	44.7µM*	-3.8%
O=C(c1ccc(F)cc1)N1CCn2c(nn(-c3ccc([N+](=O)[O-])cc3)c2=O)C1	-0.3%	-15.4%	i	i	?
C#CCNC(=O)[C@@H]1CCCN1C(=O)c1cccc(-c2ccccc2OC)c1	nt	-12.5%	nt	-22.0%	-8.2%
Cc1cccc(-c2ccccc2C(=O)N2CCCC(CO)(Cc3ccccc3F)C2)c1 (stereo unspecified)	-9.3%	79.4µM*	i	20µM*	?
Cc1ccc(-c2noc([C@@H]3CCCN3C(=O)c3cnccn3)n2)cc1	-8.6%	-22.3%	i	-6.5%	1.7%
CC(C)(C)C(=O)N1CCOC[C@H]1c1ncc(-c2ccc(OC(F)(F)F)cc2)[nH]1	-16.4%[70.6 µM]	?	i	?	?
Cc1ccc(C2Cn3nnc(C(=O)N4CCC(C(=O)NC(C)C)CC4)c3CO2)cc1 (stereo unspecified)	-9.5%	i	20µM*	-1.6%	2.8%
Cc1nc(-c2ccc(Cl)cc2)n(Cc2ccc(F)c(F)c2)c(=O)c1CCO	-22.9%	?	i	44.7µM*	i
COc1ccc(-c2nn(-c3ccc(F)cc3)c(OC(C)=O)c2-c2ccc(NC(C)=O)cc2)cc1OC	-15.9%	?	i	?	?
CN1CCC2(C1)CN(CC1CC1)c1ccc(C(=O)NCc3cccs3)cc12 (stereo unspecified)	-10.9%[70.6 µM]	?	i	100µM*	i
CC(=O)N1c2ccccc2CC1c1nc(C(C)C)no1 (stereo unspecified)	-1.7%	-12.2%	?	-22.2%	-13.8%
